Measurements: the supplement of paper PMC12532568

Key:
[1] = system: Danio rerio larvae Tg(actc1b:ZsGreen-LC3), 3 dpf; assay: LC3 puncta relative area vs vehicle, without NH4Cl (log2 fold change); higher = more autophagosomes; details: 10 µM; treatment time 16 h; NH4Cl: none
Experimental: (§1)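 Transgenic Tg(actc1b:ZsGreen-map1lc3) zebrafish larvae (2 dpf) were treated for 16 h with Tocris library compounds at 10 µM (n = 12 larvae per compound). Skeletal-muscle LC3 puncta area relative to body area was measured by high-content confocal imaging before and after 4 h of 100 mM NH4Cl (autophagic flux), normalised to vehicle (DMSO), and reported as log2 fold change.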

[2] = system: Danio rerio larvae Tg(actc1b:ZsGreen-LC3), 3 dpf; assay: LC3 puncta relative area vs vehicle, with NH4Cl (autophagic flux) (log2 fold change); higher = more autophagy; details: 10 µM; treatment time 16 h; NH4Cl: + 100 mM, 4 h
Experimental: as §1

SMILES	LC3 puncta (log2) [1]	LC3 puncta (log2) [2]
CC(C)(Oc1ccc(Cl)cc1)C(=O)O [Clofibric acid]	0.448	
NCC(O)(CS(=O)(=O)O)c1ccc(Cl)cc1 (configuration not stated) [2-Hydroxysaclofen]		0.449
